Out of some 5,500 compounds screened, about 2,000 (36%) were called active. Roughly 18% stayed inconclusive and do not appear here. Rule as the data show it: active = normalized growth mostly below about 0.91 (no sharp cut-off); inconclusive = no clear call, values can overlap the other calls; inactive = mostly above about 0.92. The list shows a part of the results.
Assay: chemical genetic growth profiling, strain panel (AID 1159580);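 also: tested at 20 µM; growth read once vehicle control cultures reached saturation at 30 °C; 1 = growth at the plate median or of vehicle wells; lower values mean less growth of the strain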
Details: S. cerevisiae deletion strains, growth OD

Measured: normalized growth

CCCc1nc(C)c2c(=O)[nH]c(-c3cc(S(=O)(=O)N4CCN(CC)CC4)ccc3OCC)nn12
inactive: locus YAL021C, strain ccr4, stronger effect = lower value 0.961 | locus YAL026C, strain drs2, stronger effect = lower value 0.944 | locus YAL030W, strain snc1, stronger effect = lower value 0.947 | locus YBL061C, strain skt5, stronger effect = lower value 0.979 | locus YBR009C, strain hhf1, stronger effect = lower value 0.975 | locus YBR023C, strain chs3, stronger effect = lower value 0.974 | locus YBR171W, strain sec66, stronger effect = lower value 0.967 | locus YBR231C, strain swc5, stronger effect = lower value 0.97 | locus YBR279W, strain paf1, stronger effect = lower value 0.981 | locus YCL011C, strain gbp2, stronger effect = lower value 0.974 | locus YCL016C, strain dcc1, stronger effect = lower value 0.974 | locus YCL061C, strain MRC1, stronger effect = lower value 0.952 | locus YCL069W, strain vba3, stronger effect = lower value 0.988 | locus YCR088W, strain abp1, stronger effect = lower value 0.98 | locus YDL005C, strain med2, stronger effect = lower value 0.98 | locus YDL040C, strain nat1, stronger effect = lower value 0.985 | locus YDR001C, strain nth1, stronger effect = lower value 0.964 | locus YDR069C, strain doa4, stronger effect = lower value 0.951 | locus YDR137W, strain rgp1, stronger effect = lower value 0.915 | locus YDR159W, strain sac3, stronger effect = lower value 0.93 | locus YDR195W, strain ref2 0.938 | locus YDR297W, strain sur2, stronger effect = lower value 0.984 | locus YDR334W, strain swr1, stronger effect = lower value 0.913 | locus YDR335W, strain msn5, stronger effect = lower value 0.97 | locus YDR392W, strain spt3, stronger effect = lower value 0.964 | locus YEL003W, strain gim4, stronger effect = lower value 0.969 | locus YEL037C, strain rad23, stronger effect = lower value 0.985 | locus YEL061C, strain CIN8 (second series), stronger effect = lower value 0.973 | locus YER015W, strain faa2, stronger effect = lower value 0.983 | locus YER016W, strain bim1, stronger effect = lower value 0.973 | locus YER111C, strain swi4, stronger effect = lower value 0.972 | locus YER155C, strain BEM2 (second series), stronger effect = lower value 0.945 | locus YFR010W, strain ubp6, stronger effect = lower value 0.943 | locus YGL167C, strain pmr1, stronger effect = lower value 0.957 | locus YGL173C, strain kem1, stronger effect = lower value 0.949 | locus YGL227W, strain vid30, stronger effect = lower value 0.965 | locus YGL240W, strain doc1, stronger effect = lower value 0.921 | locus YGL253W, strain hxk2, stronger effect = lower value 0.971 | locus YHR013C, strain ard1, stronger effect = lower value 0.931 | locus YHR027C, strain rpn1, stronger effect = lower value 0.942 | locus YHR030C, strain SLT2, stronger effect = lower value 1.08 | locus YHR079C, strain IRE1, stronger effect = lower value 1.07 | locus YHR142W, strain chs7, stronger effect = lower value 0.971 | locus YJL092W, strain hpr5, stronger effect = lower value 0.96 | locus YJL095W, strain BCK1 (second series), stronger effect = lower value 0.974 | locus YJL095W, strain BCK1, stronger effect = lower value 1.01 | locus YJL115W, strain asf1, stronger effect = lower value 0.943 | locus YJL129C, strain trk1, stronger effect = lower value 0.969 | locus YJL154C, strain vps35, stronger effect = lower value 0.97 | locus YJL164C, strain tpk1, stronger effect = lower value 0.948 | locus YJL166W, strain qcr8, stronger effect = lower value 0.969 | locus YJL187C, strain SWE1, stronger effect = lower value 0.972 | locus YJR066W, strain TOR1, stronger effect = lower value 0.979 | locus YKL160W, strain elf1, stronger effect = lower value 0.987 | locus YKR026C, strain gcn3, stronger effect = lower value 0.973 | locus YKR091W, strain srl3, stronger effect = lower value 0.977 | locus YLL001W, strain dnm1, stronger effect = lower value 0.973 | locus YLL026W, stronger effect = lower value 0.947 | locus YLL041C, strain sdh2, stronger effect = lower value 0.96 | locus YLR027C, strain aat2, stronger effect = lower value 0.953 | locus YLR113W, strain HOG1, stronger effect = lower value 0.997 | locus YLR221C, strain rsa3, stronger effect = lower value 0.978 | locus YLR258W, strain gsy2, stronger effect = lower value 0.983 | locus YLR262C, strain YPT6 (second series), stronger effect = lower value 0.979 | locus YLR320W, strain mms22, stronger effect = lower value 0.964 | locus YLR342W, strain FKS1, stronger effect = lower value 0.98 | locus YLR357W, strain rsc2, stronger effect = lower value 0.937 | locus YLR370C, strain arc18, stronger effect = lower value 0.966 | locus YLR384C, strain iki3, stronger effect = lower value 0.95 | locus YML120C, strain ndi1, stronger effect = lower value 0.981 | locus YMR058W, strain fet3, stronger effect = lower value 0.954 | locus YMR125W, strain sto1, stronger effect = lower value 0.969 | locus YMR129W, stronger effect = lower value 0.981 | locus YMR205C, strain PFK2, stronger effect = lower value 0.944 | locus YMR231W, strain pep5, stronger effect = lower value 0.978 | locus YNL071W, strain lat1, stronger effect = lower value 0.988 | locus YNL183C, strain NPR1, stronger effect = lower value 0.967 | locus YNL209W, strain ssb2, stronger effect = lower value 0.978 | locus YNL248C, strain rpa49, stronger effect = lower value 0.966 | locus YNL322C, strain KRE1 (second series), stronger effect = lower value 0.956 | locus YNR049C, strain mso1, stronger effect = lower value 0.967 | locus YOR001W, strain rrp6, stronger effect = lower value 0.956 | locus YOR070C, strain gyp1, stronger effect = lower value 0.983 | locus YOR080W, strain dia2, stronger effect = lower value 0.967 | locus YOR083W, strain WHI5, stronger effect = lower value 0.946 | locus YOR106W, strain vam3, stronger effect = lower value 0.955 | locus YOR231W, strain MKK1, stronger effect = lower value 1.05 | locus YOR265W, strain rbl2, stronger effect = lower value 0.98 | locus YOR270C, strain vph1, stronger effect = lower value 0.992 | locus YOR290C, strain snf2, stronger effect = lower value 0.938 | locus YPL051W, strain arl3, stronger effect = lower value 0.975 | locus YPL078C, strain atp4, stronger effect = lower value 0.97 | locus YPL106C, strain sse1, stronger effect = lower value 0.868 | locus YPL240C, strain hsp82, stronger effect = lower value 0.973 | locus YPL256C, strain CLN2, stronger effect = lower value 1.09

From PubChem BioAssay AID1159580 (chemical genetic matrix, 2015)
